Over roughly 110,000 compounds, “z-score” has its median near -0.1; the highest 2% begin near 2. The entries come from a sample that favours the highest values as a whole. Calls of active or inactive are those of the source.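 Rule for the calls: active = z-score in the third read window above 3 or below -3; inactive = the rest.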
Target: Metabotropic glutamate receptor 8 (Rattus norvegicus) (UniProt P70579)
Experiment: rat mGluR8 modulators via GIRK flux, primary screen, cell-based, thallium flux, HTS (AID 488969)
Details: HEK293 rat mGluR8, GIRK (G protein-gated inwardly rectifying potassium channel) thallium flux, FluoZin2; at 10 µM; stronger effect = higher value; submaximal glutamate (EC20) added with thallium

Metabotropic glutamate receptor 8 (Rattus norvegicus), sequence (P70579 whole entry, looked up): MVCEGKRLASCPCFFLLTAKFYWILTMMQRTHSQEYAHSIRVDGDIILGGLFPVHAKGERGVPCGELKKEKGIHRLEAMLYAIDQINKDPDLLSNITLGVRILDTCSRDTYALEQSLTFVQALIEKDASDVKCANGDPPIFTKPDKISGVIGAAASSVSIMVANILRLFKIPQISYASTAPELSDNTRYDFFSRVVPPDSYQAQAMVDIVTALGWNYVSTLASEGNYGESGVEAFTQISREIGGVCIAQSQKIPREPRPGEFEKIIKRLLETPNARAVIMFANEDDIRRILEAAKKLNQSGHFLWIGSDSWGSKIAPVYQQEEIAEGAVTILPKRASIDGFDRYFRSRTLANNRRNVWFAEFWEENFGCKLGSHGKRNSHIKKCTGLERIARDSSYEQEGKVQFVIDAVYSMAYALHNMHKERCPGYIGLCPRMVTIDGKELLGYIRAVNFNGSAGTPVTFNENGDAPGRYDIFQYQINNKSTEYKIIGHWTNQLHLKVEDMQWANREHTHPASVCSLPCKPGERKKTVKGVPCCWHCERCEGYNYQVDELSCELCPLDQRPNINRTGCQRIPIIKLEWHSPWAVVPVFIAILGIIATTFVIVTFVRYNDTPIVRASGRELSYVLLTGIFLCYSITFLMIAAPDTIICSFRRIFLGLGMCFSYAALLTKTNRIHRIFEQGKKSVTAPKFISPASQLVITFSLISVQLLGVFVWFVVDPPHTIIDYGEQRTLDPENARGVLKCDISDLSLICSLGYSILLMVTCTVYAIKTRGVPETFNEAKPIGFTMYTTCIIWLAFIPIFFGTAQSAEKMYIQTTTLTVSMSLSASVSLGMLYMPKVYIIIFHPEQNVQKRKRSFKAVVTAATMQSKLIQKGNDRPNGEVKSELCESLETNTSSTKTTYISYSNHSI

Structure (SMILES) | z-score
CCOC(=O)C1CCN(S(=O)(=O)c2ccc(OCC(=O)OC)cc2)CC1 | 0.845
COc1cc2c(cc1NC(=O)c1cccc(Br)c1)CCCC2 | 0.201
CCOC(=O)c1cc2c(nc1N)CC(C)(C)OC2 | -0.353
Clc1ccc(C2=Nn3c(nnc3-c3cccs3)SC2)cc1 | -0.153
CCOc1ccc(C2NC(=O)c3n[nH]c(C)c32)cc1 (stereo unspecified) | 0.931
CNC(=S)NNC(=O)c1sccc1C | -0.0354
CC1(C(=O)NC23CC4CC(CC(C4)C2)C3)CC1(Cl)Cl (stereo unspecified) | -0.368
C=CCNC(=O)c1cc(Cl)ccc1Cl | 0.018
Cc1onc(-c2ccccc2)c1C(=O)NCCc1ccc(Cl)cc1 | 0.00877
CC1CCC(NC(=O)Cn2cc3c(n2)CCCC3)CC1 (stereo unspecified) | 2.79
CC1(C)CC(=O)N(CC(=O)NCc2ccccc2)c2ccccc2S1(=O)=O | -0.409
Cc1ccc2nc(SCC(=O)N3CCOCC3)[nH]c2c1 | 0.844
Cc1ccc(C(=O)COc2ccccc2-c2ccccc2)cc1 | -0.229
O=C(COC(=O)Cc1c(Cl)cccc1Cl)Nc1ccc(OC(F)(F)F)cc1 | 0.262
CC1=NN2C(=N)/C(=C\c3ccc(SCc4ccccc4)o3)C(=O)N=C2S1 | -0.21
CCCOc1ccc(/C=N/NC(=O)C(=O)Nc2ccccn2)cc1 | 3.92 (active)
Cc1cc(=O)oc(C)c1C(=O)N1CCN(C(c2ccccc2)c2ccccc2)CC1 | 0.596
COc1ccc(NC(=O)CSc2nc3ccccc3c(=O)n2Cc2cccs2)c(OC)c1 | 0.00897
Cc1nc2cc(-c3cccs3)[nH]n2c(=O)c1C | -0.15
N#Cc1cn(-c2ccccc2)nc1-c1ccco1 | -0.0798
CCCc1cc(=O)[nH]c(SCCOC(=O)c2ccccc2)n1 | -0.349
CCCN(CCC)C(=O)c1ccccc1C(=O)N(CCC)CCC | -0.328
COc1ccc(Cl)cc1NC(=O)C1CC(=O)N(c2ccc(F)cc2)C1 (stereo unspecified) | 0.0135

Structure (SMILES) | z-score
CCOC(=O)C1CCN(C(=O)c2ccccc2Oc2ccccc2)CC1 | -0.386
Cc1cccc(C(=O)Nc2ccccc2C(=O)OCC(=O)Nc2ccc(C#N)cc2)c1 | 2.11
COc1ccccc1OCCOc1ccc(C(=O)c2ccccc2)cc1 | 1.04
Cn1c(=O)cc(OCCCC(=O)Nc2ccc3c(c2)OCCO3)c2ccccc21 | -0.101
CN(C)S(=O)(=O)N(CC(=O)Nc1cccc(F)c1)c1ccccc1 | 0.587
O=C(NCc1ccccc1)C(=O)Nc1nc(C23CC4CC(CC(C4)C2)C3)cs1 | 3.44 (active)
N#Cc1ccccc1NC(=O)COC(=O)CSc1nc2ccccc2o1 | -2.27
COc1ccc(CSCC(=O)N/N=C/c2ccccc2OCc2ccccc2)cc1 | 1.27
CC1CCC(C(C)C)C(OC(=O)CSc2nc(N)cc(=O)[nH]2)C1 (stereo unspecified) | -0.124
CCCCCCCC1CC(CSc2ncn[nH]2)OC1=O (stereo unspecified) | 5.73 (active)
CC(=O)Nc1ccc(C(=O)NNC(=O)CCc2ccccc2)cc1 | -0.185
Cc1ccc(/C=N/n2c(-c3cccs3)n[nH]c2=S)cc1 | 10 (active)
CCOC(=O)c1cc(NC(=O)N(C(C)C)C(C)C)c(C)nc1C | 0.0304
CC(C)n1c(O)c(N=NC(=O)Cn2ccc(C(F)(F)F)n2)c2ccccc21 | 1.13
O=C(NC(=S)Nn1cnc2c(cnn2-c2ccccc2)c1=O)c1ccc(Cl)cc1 | 0.0584
CCCc1cc(=O)[nH]c(/N=C(/NC(=O)c2ccccc2)Nc2ccc3c(c2)OCCO3)n1 | -0.0513
c1coc(CN(Cc2ccco2)c2ncnc3c2oc2ccccc23)c1 | -2.18
Cc1nnc(NC(=O)Cc2cccs2)s1 | 2.4
Cc1cc(NC(=O)C2C3C(=O)N(Cc4ccc(Cl)cc4)C(C(=O)NCc4ccccc4)C34C=CC2(C)O4)no1 (stereo unspecified) | 0.193
Cc1ccc(S(=O)(=O)N(C)CC(=O)O/N=C(\N)c2ccc([N+](=O)[O-])cc2)cc1 | -0.621
COc1cc(NC(=O)c2ccc(C)cc2)c(OC)cc1NC(=O)CN1CCOCC1 | -0.672
Cc1cccnc1NC(=S)NC(=O)c1cncc(Br)c1 | -0.14
CCC(C)(C)n1nnnc1CN1CCN(c2nc3cc(OC)ccc3cc2C#N)CC1 | -1.2

Structure (SMILES) | z-score
Cc1ccc2cc(CN(CCN3CCCC3)C(=O)Nc3ccccc3)c(=O)[nH]c2c1C | -0.236
O=C1NC(=S)S/C1=C/c1ccc(N2CCOCC2)o1 | 0.253
COc1ccc2c(c1)C(NC(=O)C(F)(F)F)CC2=O (stereo unspecified) | 0.142
Cc1onc(-c2c(Cl)cccc2Cl)c1C(=O)N1CCc2ccccc2C1 | 0.0144
CCCn1nnc(NC(=O)COc2ccc(C3CCCCC3)cc2)n1 | 2.04
OC1(c2ccc3ccccc3c2)CCN(Cc2ccccc2)C1 (stereo unspecified) | 2
O=C(Cn1cnc2c(nnn2Cc2ccc(F)cc2)c1=O)N1CCN(c2ccccc2)CC1 | -0.0198
CCOC(=O)C1CCC(CNCc2ccc(Cl)cc2)CC1 (stereo unspecified) | -1.85
COc1ccc(OC)c(C2c3c(oc4ccccc4c3=O)C(=O)N2CCCN(C)C)c1 (stereo unspecified) | -0.648
CSC(=NC(C)c1ccccc1)NS(=O)(=O)c1cccs1 (stereo unspecified) | 0.148
COc1ccc(NC(=S)Nc2ccc3nc(C)c(C)nc3c2)cc1 | -0.104
CCOC(=O)c1sc(NN=C(C(=O)OC)C(=O)OC)c(C(=O)OCC)c1C | 2.57
Cc1cccc(N2C(=O)CS/C2=N\NC(=O)c2ccc(Cl)cc2)c1C | 3.96 (active)
CCOC(=O)c1c(NC(=S)Nc2ccc(F)cc2)sc2c1CCC2 | -0.154
Cc1cccc(C)c1-n1c(C)cc(/C=C2\NC(=O)NC2=O)c1C | -0.96
CC1(C)CC(=O)C(N=Nc2ccc(Cl)cc2)=C(O)C1 | -0.154
COc1ccc(OC)c(-n2c(-c3cnccn3)n[nH]c2=S)c1 | -0.441
CC(C)C(=O)Nc1ccc(NC(=O)c2cc3ccccc3o2)cc1 | -0.885
CC(=O)SC(C)CC(=O)NCc1ccccc1 (stereo unspecified) | -0.123
CC(=O)c1cccc(NC(=S)NC(=O)c2cccc(C)c2)c1 | 7.49 (active)
O=C(O)C1C2C=CC3(CN(C4CCCC4)C(=O)C13)O2 (stereo unspecified) | 2.75
Cc1cc(S(=O)(=O)N2CCCC2)ccc1OCC(=O)N1CCOCC1 | 0.0243
Cc1ccc(O)c(C(=O)/C=C/c2ccc3c(c2)OCCCO3)c1 | 0.653

Structure (SMILES) | z-score
C=CCn1c(N)c(C(=O)Nc2ccccc2OC)sc1=S | 0.333
CCc1nnc(NC(=O)CSc2nnc(-c3cccnc3)n2CCc2ccccc2)s1 | 0.167
O=C(c1cc(-c2ccccc2)on1)N1CCN(C(=O)c2ccco2)CC1 | 2.21
CCC(=O)N(Cc1cc2ccc(C)cc2n2nnnc12)C1CCCCC1 | -0.401
CC(C)c1ccc(S(=O)(=O)c2n[nH]n3c2nc(=O)c2ccccc23)cc1 | 2.66
COc1ccc(-n2cc(C(=O)O)c3ccccc3c2=O)cc1 | 2.28
Nc1nc(SCC(=O)NCCCO)nc2sc3c(c12)CCC3 | 1.08
CCOc1ccc(NCc2cc3c(C(C)(C)C)nn(-c4ccccc4)c3[nH]c2=O)cc1 | -0.079
CC(=O)N1CCN(S(=O)(=O)c2cccc(C(=O)NC3CCCc4ccccc43)c2)CC1 (stereo unspecified) | 0.0317
Cc1sc2nc(C(C)C)nc(SCC(=O)N3c4ccccc4CC3C)c2c1C (stereo unspecified) | 10.2 (active)
CCCOc1ccc(C(=O)NNC(=S)NC(=O)c2cc(-c3ccc(Cl)cc3)nc3ccccc23)cc1 | -0.0891
CC(C)(C)C1CCc2c(sc(NC(=O)c3ccco3)c2C(N)=O)C1 (stereo unspecified) | 0.458
CCOc1ccc(NC(=O)CCCN2C(=S)NC(C)(C)CC2C)cc1 (stereo unspecified) | -0.466
CCCCn1c(SCC(=O)NCCOC)nc2ccc(N3CCOCC3)cc2c1=O | 1.19
CCCCN(CCCC)CCn1cnc2c([nH]c3ccc(OC)cc32)c1=O | 0.258
NC(N)=N/N=C/c1ccc(OCc2ccccc2)cc1 | 0.177
Cc1cc(C)n2nc(SCC(=O)N3CCc4ccccc43)nc2n1 | 0.255
COc1ccc(NC(=O)C23CC4CC(C2)CC(n2cnc(Br)n2)(C4)C3)cc1Cl | -0.254
CC1CCCC(C)N1CCCNC(=O)c1cc2c(=O)n(C)c3ccccc3c2n1C (stereo unspecified) | 2.79
N=c1n(Cc2ccccc2)c2ccccc2n1CC(O)COc1ccccc1 (stereo unspecified) | 0.257
CC(=O)Nc1ccc(N2CCCCC2)c(C(=O)Nc2cccc(C)c2)c1 | -0.0504
COc1ccccc1NC(=O)CC1COc2ccccc2O1 (stereo unspecified) | 0.0423
O=C1c2cccc3cccc(c23)C(=O)N1c1ccc2ncccc2c1 | -0.261

Structure (SMILES) | z-score
Cc1ccc(Nc2ccc(S(=O)(=O)N3CCOCC3)cc2[N+](=O)[O-])c(C)c1 | 1.29
CCc1ccc(NC(=O)c2cnc3n(c2=O)CCS3)cc1 | 2.53
Cc1cc(C)c(S(=O)(=O)N(C)CC(=O)N2CCCCC2)c(C)c1 | 0.255
Cc1ccccc1Nc1nc(-c2sc(NC(=O)c3ccco3)nc2C)cs1 | -0.239
Cc1cc(N2CCC(C)CC2)n2ncc(-c3ccccc3)c2n1 | 3.32 (active)
NC(=O)CCn1nc(-c2ccc(Cl)cc2)c2ccccc2c1=O | -0.686
COc1cccc(N=C2SC(C(=O)Nc3ccccc3F)CC(=O)N2C)c1 (stereo unspecified) | -0.119
O=C(c1sc2ccccc2c1Cl)N(Cc1ccccc1)C1CCS(=O)(=O)C1 (stereo unspecified) | 1.16
Cc1cc(NC(=O)c2ccc(F)cc2F)n(-c2nc3ccccc3[nH]2)n1 | 0.0238
CCS(=O)(=O)n1nc(-c2ccccc2)nc1NCc1ccco1 | 2.2
O=C(CCC(=O)N1CCc2ccccc21)N1CCc2ccccc21 | -0.329
CCCn1nnc(NC(=O)COc2cc(C)ccc2C(C)C)n1 | 2.14
CN(C)c1cccc(C(=O)OCC(=O)NCC2CCCO2)c1 (stereo unspecified) | -0.266
Cc1ccc(Cn2c(SCC(=O)Nc3cc(C)on3)nc3ccccc3c2=O)cc1 | 1.07
COC(=O)c1ccccc1NC(=S)N(Cc1ccc2c(c1)OCO2)Cc1cc2cc(OC)ccc2[nH]c1=O | -0.529
CC(NS(=O)(=O)c1ccc(CCC(=O)N2CCN(C)CC2)cc1)c1ccccc1 (stereo unspecified) | -0.349
CN(C)/C=C1\C(=O)Nc2ccccc21 | -0.00898
CCC(=O)Nc1nc2ccc(S(C)(=O)=O)cc2s1 | 0.244
O=C(CSc1nc2c(c(C(F)(F)F)n1)CCc1ccccc1-2)NCc1ccccc1 | 0.257

Source: PubChem BioAssay AID488969 (Vanderbilt High Throughput Screening Facility, 2010)
